In PubChem BioAssay AID1159580 (chemical genetic matrix, 2015):
About 2,000 (36%) of roughly 5,500 compounds were called active. Roughly 18% stayed inconclusive and do not appear here. The list shows a part of the results. Values without a mark were called inactive. Rule as the data show it: active = normalized growth mostly below about 0.91 (no sharp cut-off); inconclusive = no clear call, values can overlap the other calls; inactive = mostly above about 0.92.

Test: chemical genetic growth profiling, strain panel (AID 1159580);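 also: tested at 20 µM; growth read once vehicle control cultures reached saturation at 30 °C; 1 = growth at the plate median or of vehicle wells; lower values mean less growth of the strain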
Conditions: S. cerevisiae deletion strains, growth OD

For `CC12CCC(=O)C=C1CCc1ccccc12` (configuration not stated), the normalized growth (locus YAL021C, strain ccr4, stronger effect = lower value) was 0.992, the normalized growth (locus YAL026C, strain drs2, stronger effect = lower value) was 0.985 and the normalized growth (locus YAL030W, strain snc1, stronger effect = lower value) was 0.984. For the same compound, the normalized growth (locus YBL061C, strain skt5, stronger effect = lower value) was 0.981, the normalized growth (locus YBR009C, strain hhf1, stronger effect = lower value) was 0.985 and the normalized growth (locus YBR023C, strain chs3, stronger effect = lower value) was 0.979. The normalized growth (locus YBR171W, strain sec66, stronger effect = lower value) was 0.972, the normalized growth (locus YBR231C, strain swc5, stronger effect = lower value) was 0.985 and the normalized growth (locus YBR279W, strain paf1, stronger effect = lower value) was 0.985. The normalized growth (locus YCL011C, strain gbp2, stronger effect = lower value) was 0.997, the normalized growth (locus YCL016C, strain dcc1, stronger effect = lower value) was 0.978 and the normalized growth (locus YCL061C, strain MRC1, stronger effect = lower value) was 0.977. The normalized growth (locus YCL069W, strain vba3, stronger effect = lower value) was 0.986, the normalized growth (locus YCR088W, strain abp1, stronger effect = lower value) was 0.966 and the normalized growth (locus YDL005C, strain med2, stronger effect = lower value) was 0.985. For the same compound, the normalized growth (locus YDL040C, strain nat1, stronger effect = lower value) was 0.967, the normalized growth (locus YDR001C, strain nth1, stronger effect = lower value) was 0.967 and the normalized growth (locus YDR069C, strain doa4, stronger effect = lower value) was 0.984. It also gave a normalized growth (locus YDR137W, strain rgp1, stronger effect = lower value) of 1.05, a normalized growth (locus YDR159W, strain sac3, stronger effect = lower value) of 0.955 and a normalized growth (locus YDR195W, strain ref2) of 0.947. The normalized growth (locus YDR297W, strain sur2, stronger effect = lower value) was 0.978, the normalized growth (locus YDR334W, strain swr1, stronger effect = lower value) was 0.959 and the normalized growth (locus YDR335W, strain msn5, stronger effect = lower value) was 0.978. It also gave a normalized growth (locus YDR392W, strain spt3, stronger effect = lower value) of 0.825, a normalized growth (locus YEL003W, strain gim4, stronger effect = lower value) of 0.981 and a normalized growth (locus YEL037C, strain rad23, stronger effect = lower value) of 0.972. The normalized growth (locus YEL061C, strain CIN8 (second series), stronger effect = lower value) was 0.966, the normalized growth (locus YER015W, strain faa2, stronger effect = lower value) was 0.986 and the normalized growth (locus YER016W, strain bim1, stronger effect = lower value) was 0.972. The normalized growth (locus YER111C, strain swi4, stronger effect = lower value) was 0.972, the normalized growth (locus YER155C, strain BEM2 (second series), stronger effect = lower value) was 0.849 (active) and the normalized growth (locus YFR010W, strain ubp6, stronger effect = lower value) was 0.99. The normalized growth (locus YGL167C, strain pmr1, stronger effect = lower value) was 0.97, the normalized growth (locus YGL173C, strain kem1, stronger effect = lower value) was 0.985 and the normalized growth (locus YGL227W, strain vid30, stronger effect = lower value) was 0.979. The normalized growth (locus YGL240W, strain doc1, stronger effect = lower value) was 0.925, the normalized growth (locus YGL253W, strain hxk2, stronger effect = lower value) was 0.98 and the normalized growth (locus YHR013C, strain ard1, stronger effect = lower value) was 0.941. It also gave a normalized growth (locus YHR027C, strain rpn1, stronger effect = lower value) of 0.994, a normalized growth (locus YHR142W, strain chs7, stronger effect = lower value) of 0.978 and a normalized growth (locus YJL092W, strain hpr5, stronger effect = lower value) of 0.974. It also gave a normalized growth (locus YJL095W, strain BCK1 (second series), stronger effect = lower value) of 0.994, a normalized growth (locus YJL115W, strain asf1, stronger effect = lower value) of 0.977 and a normalized growth (locus YJL129C, strain trk1, stronger effect = lower value) of 0.964. For the same compound, the normalized growth (locus YJL154C, strain vps35, stronger effect = lower value) was 0.972, the normalized growth (locus YJL164C, strain tpk1, stronger effect = lower value) was 0.984 and the normalized growth (locus YJL166W, strain qcr8, stronger effect = lower value) was 0.977. It also gave a normalized growth (locus YJL187C, strain SWE1, stronger effect = lower value) of 0.982, a normalized growth (locus YKL160W, strain elf1, stronger effect = lower value) of 1 and a normalized growth (locus YKR026C, strain gcn3, stronger effect = lower value) of 0.951. For the same compound, the normalized growth (locus YKR091W, strain srl3, stronger effect = lower value) was 0.971, the normalized growth (locus YLL001W, strain dnm1, stronger effect = lower value) was 0.968 and the normalized growth (locus YLL026W, stronger effect = lower value) was 0.979. It also gave a normalized growth (locus YLL041C, strain sdh2, stronger effect = lower value) of 0.973, a normalized growth (locus YLR027C, strain aat2, stronger effect = lower value) of 0.99 and a normalized growth (locus YLR221C, strain rsa3, stronger effect = lower value) of 1.01. The normalized growth (locus YLR258W, strain gsy2, stronger effect = lower value) was 0.992, the normalized growth (locus YLR262C, strain YPT6 (second series), stronger effect = lower value) was 1.07 and the normalized growth (locus YLR320W, strain mms22, stronger effect = lower value) was 0.973. The normalized growth (locus YLR342W, strain FKS1, stronger effect = lower value) was 0.977, the normalized growth (locus YLR357W, strain rsc2, stronger effect = lower value) was 0.844 (active) and the normalized growth (locus YLR370C, strain arc18, stronger effect = lower value) was 0.984. The normalized growth (locus YLR384C, strain iki3, stronger effect = lower value) was 0.972, the normalized growth (locus YML120C, strain ndi1, stronger effect = lower value) was 0.984 and the normalized growth (locus YMR058W, strain fet3, stronger effect = lower value) was 0.982. For the same compound, the normalized growth (locus YMR125W, strain sto1, stronger effect = lower value) was 0.969, the normalized growth (locus YMR129W, stronger effect = lower value) was 0.983 and the normalized growth (locus YMR205C, strain PFK2, stronger effect = lower value) was 0.985. For the same compound, the normalized growth (locus YMR231W, strain pep5, stronger effect = lower value) was 0.977, the normalized growth (locus YNL071W, strain lat1, stronger effect = lower value) was 0.978 and the normalized growth (locus YNL209W, strain ssb2, stronger effect = lower value) was 0.989. It also gave a normalized growth (locus YNL248C, strain rpa49, stronger effect = lower value) of 0.951, a normalized growth (locus YNL322C, strain KRE1 (second series), stronger effect = lower value) of 0.962 and a normalized growth (locus YNR049C, strain mso1, stronger effect = lower value) of 0.98. For the same compound, the normalized growth (locus YOR001W, strain rrp6, stronger effect = lower value) was 0.994, the normalized growth (locus YOR070C, strain gyp1, stronger effect = lower value) was 0.992 and the normalized growth (locus YOR080W, strain dia2, stronger effect = lower value) was 0.974. It also gave a normalized growth (locus YOR083W, strain WHI5, stronger effect = lower value) of 1, a normalized growth (locus YOR106W, strain vam3, stronger effect = lower value) of 1 and a normalized growth (locus YOR265W, strain rbl2, stronger effect = lower value) of 0.984. The normalized growth (locus YOR270C, strain vph1, stronger effect = lower value) was 0.931, the normalized growth (locus YOR290C, strain snf2, stronger effect = lower value) was 0.933 and the normalized growth (locus YPL051W, strain arl3, stronger effect = lower value) was 0.994. The normalized growth (locus YPL078C, strain atp4, stronger effect = lower value) was 0.977, the normalized growth (locus YPL106C, strain sse1, stronger effect = lower value) was 0.973 and the normalized growth (locus YPL240C, strain hsp82, stronger effect = lower value) was 0.985.
